Laboratory results published in PubChem BioAssay (NCATS).
Inconclusive results are not listed. The source made the active and inactive calls. Unless noted, calls follow the shape of the dose curve; as a rule, active = well fitted curve in the direction sought with a large enough effect; inconclusive = small, poorly fitted or top-dose-only effect, or another doubt; inactive = no such curve, though single readings can be large; an effect the other way counts as inactive or inconclusive.

Tests used:
[1] = qHTS assay for small molecule agonists of retinoid X receptor alpha signaling (AID 588544; calls by dose curve); conditions: HEK293T RXRa-UAS-bla, beta-lactamase reporter, 18 h; 530 nm emission
Excerpt: (§1) NIH Chemical Genomics Center [NCGC] U.S. Environmental Protection Agency [EPA] National Institutes of Environmental Health Sciences [NIEHS] National Toxicology Program [NTP] NCGC Assay Overview The Retinoid X receptor (RXR), a nuclear hormone receptor is expressed in liver, spleen, placenta, epidermis, central nervous system. These receptors are able to form homo and heterodimers with other nuclear receptors and due to this heterodimerizing ability, RXR functions as master regulators producing diverse physiological effects. Three subtypes of RXR exist; alpha, beta and gamma. Retinoid X receptor alpha (RXR-alpha) has potential roles in metabolic signaling pathways, skin alopecia, dermal cysts, cardiac development, insulin sensitization etc. Therefore screening environmental chemicals on RXR-alpha signaling can be used for the studies focused on such therapeutic applications.
(§2) NCGC Assay Protocol Summary Using a beta-lactamase reporter-gene under control of Retinoid X receptor--alpha (RXR-alpha) response element, a cell-based assay [GeneBLAzer (RXR-alpha -UAS-bla assay developed by Invitrogen] was used to measure RXR-alpha ligands signaling. GeneBLAzer RXR-alpha -UAS-bla HEK293T cells were used with assay medium containing 2% charcoal-stripped FBS. The assay was performed in clear bottom black Greiner 1536-well plates. 9-cis-retinoic acid was used in the screen as the positive control. Library compounds were measured for their ability to stimulate the reporter gene activity. Compounds were screened in a titration series in 1536-well format. The fluorescence intensity (405 nm excitation, 460/530 nm emission) was measured using an EnVision plate reader. Data was normalized relative to 9-cis-retinoic acid control (500 nM, 100%), and DMSO only wells (basal, 0%). Concentration-response titration points for each compound were fitted to the Hill equation yielding concentrations of half-maximal stimulation (EC50) and maximal response (efficacy) values. qHTS protocol for RXR-alpha beta-lactamase assay in agonist mode [Step] [Parameter] [Value] [Description] 1. Reagent; 6 uL; 2500 cells/well 2. Incubation; 37 C for 4 hrs 3. Compounds; 23 nL; 0.59 nM to 92 uM 4. Controls (9-cis-retinoic acid); 23 nL, - One column with dose response, start 38 uM, 1:3 dilutions in duplicates - Final concentrations of 500 nM and 50 nM in two columns 5. Incubation; 37 C for 18 hrs 6. Detection reagent; 1 uL of CCF4-dye 7. Incubation; RT for 2 hrs 8. Detection; Fluorescence; Envision plate reader

[2] = molecular target: Retinoic acid receptor RXR-alpha (Homo sapiens) (UniProt P19793); experiment: as above; conditions: HEK293T RXRa-UAS-bla, beta-lactamase reporter, 18 h; series mostly up to 76.7 µM
Sequence of Retinoic acid receptor RXR-alpha (Homo sapiens) (P19793 whole entry, looked up): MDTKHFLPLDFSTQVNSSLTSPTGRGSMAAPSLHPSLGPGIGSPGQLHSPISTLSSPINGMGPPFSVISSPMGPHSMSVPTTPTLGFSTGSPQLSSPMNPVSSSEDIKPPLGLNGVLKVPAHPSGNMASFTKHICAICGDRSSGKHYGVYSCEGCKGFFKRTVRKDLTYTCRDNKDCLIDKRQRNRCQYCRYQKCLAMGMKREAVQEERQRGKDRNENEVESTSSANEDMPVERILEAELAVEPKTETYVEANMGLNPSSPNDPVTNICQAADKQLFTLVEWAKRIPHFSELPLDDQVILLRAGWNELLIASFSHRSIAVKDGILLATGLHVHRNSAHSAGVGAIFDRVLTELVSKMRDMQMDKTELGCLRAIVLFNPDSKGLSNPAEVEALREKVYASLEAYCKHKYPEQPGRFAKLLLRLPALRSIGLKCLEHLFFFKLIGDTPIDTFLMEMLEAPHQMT
Excerpt: as §1, §2

[3] = qHTS assay for small molecule antagonists of retinoid X receptor alpha signaling (AID 588546; active = well fitted inhibition curve with a large enough effect in the signal ratio, with a control signal flat, not every such curve was filed as active; the % refers to the signal ratio; also: % is scaled to controls: 0 for no effect and ±100 for the full control effect); conditions: HEK293T RXRa-UAS-bla, beta-lactamase ratio, antagonist mode; measured here: W530 green channel, cytotoxicity proxy
Procedure, shortened: (§3)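 Beta-lactamase reporter inhibition, read as CCF4 fluorescence ratio (ex 405, em 460/530 nm) after 2 h at RT. HEK293T UAS-bla cells, 2500/well, were stimulated with 9-cis-RA at 500 or 100 nM final alongside test compound for 18 h at 37 C.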

[4] = molecular target: Retinoic acid receptor RXR-alpha (Homo sapiens) (UniProt P19793); experiment: as above; conditions: HEK293T RXRa-UAS-bla, beta-lactamase ratio, antagonist mode
Procedure, shortened: as §3

[5] = molecular target: Thyroid hormone receptor beta (Homo sapiens) (UniProt P10828); experiment: qHTS assay for small molecule antagonists of thyroid hormone receptor beta signaling (AID 588547; active = well fitted inhibition curve with a large enough effect in the signal ratio, with a control signal flat, not every such curve was filed as active; the % refers to the signal ratio;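 also: cells stimulated with 0.4 nM T3 agonist during compound exposure; % is scaled to controls: 0 for no effect and ±100 for the full control effect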); conditions: TR-UAS-bla HEK293, beta-lactamase ratio, antagonist mode, 18 h
Sequence of Thyroid hormone receptor beta (Homo sapiens) (P10828 whole entry, looked up): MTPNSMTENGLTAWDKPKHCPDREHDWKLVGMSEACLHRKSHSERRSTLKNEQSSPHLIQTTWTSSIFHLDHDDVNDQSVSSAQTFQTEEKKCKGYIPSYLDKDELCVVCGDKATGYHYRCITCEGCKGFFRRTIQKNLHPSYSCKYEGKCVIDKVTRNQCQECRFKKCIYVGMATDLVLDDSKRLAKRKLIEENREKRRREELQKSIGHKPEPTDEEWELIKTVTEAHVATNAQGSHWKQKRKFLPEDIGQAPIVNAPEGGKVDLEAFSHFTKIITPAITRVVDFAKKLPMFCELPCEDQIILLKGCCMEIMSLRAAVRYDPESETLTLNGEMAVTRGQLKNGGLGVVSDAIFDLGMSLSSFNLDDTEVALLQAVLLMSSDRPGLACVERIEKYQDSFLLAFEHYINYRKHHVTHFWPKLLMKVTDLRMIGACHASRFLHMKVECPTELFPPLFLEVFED
Procedure, shortened: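 TR-UAS-bla GripTite HEK293 cells in 2% charcoal/dextran FBS medium were preincubated 4 h at 37 C, given compound (0.59 nM to 92 uM) plus 0.4 nM T3 (final) for 18 h, then CCF4 for 2 h at RT; Hill fit gave IC50.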

[6] = qHTS assay for small molecule agonists of the antioxidant response element (ARE) signaling pathway (AID 651741; active = well fitted activation curve with a large enough effect in the signal ratio; the % refers to the signal ratio; also: % of control where 0% means no effect); conditions: HepG2 ARE-bla reporter, beta-lactamase FRET ratio, 16 h; series mostly up to 96 µM
Procedure, shortened: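 Compounds in DMSO are pinned onto HepG2 ARE-bla cells (2,000/well) that were preincubated 5 h; plates stay 16 h at 37 C, then beta-lactamase activity is detected with LiveBLAzer B/G substrate by fluorescence.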

[7] = qHTS assay for environmental chemicals that activate the Aryl hydrocarbon Receptor (AhR) signaling pathway (AID 651777); conditions: 1A2-DRE human hepatoma cells, luciferase, 24 h; stronger effect = higher value; also: % of control where 0% means no effect; nearly all actives have a fitted effect of over 15% in size
Procedure, shortened: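 Luminescence read-out: One-Glo added for 30 min at RT after 24 hr compound treatment (37 C, 5% CO2) of human hepatoma cells expressing a DRE/CYP1A2 promoter–luciferase reporter; increased signal indicates AhR activation.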

[8] = molecular target: Peroxisome proliferator-activated receptor alpha (Homo sapiens) (UniProt Q07869); experiment: qHTS assay for small molecule agonists of the peroxisome proliferator-activated receptor alpha (PPARalpha) signaling pathway (AID 651778); conditions: PathHunter PPARalpha complementation, chemiluminescence, 6 h; stronger effect = higher value; also: % of control where 0% means no effect
Sequence of Peroxisome proliferator-activated receptor alpha (Homo sapiens) (Q07869 whole entry, looked up): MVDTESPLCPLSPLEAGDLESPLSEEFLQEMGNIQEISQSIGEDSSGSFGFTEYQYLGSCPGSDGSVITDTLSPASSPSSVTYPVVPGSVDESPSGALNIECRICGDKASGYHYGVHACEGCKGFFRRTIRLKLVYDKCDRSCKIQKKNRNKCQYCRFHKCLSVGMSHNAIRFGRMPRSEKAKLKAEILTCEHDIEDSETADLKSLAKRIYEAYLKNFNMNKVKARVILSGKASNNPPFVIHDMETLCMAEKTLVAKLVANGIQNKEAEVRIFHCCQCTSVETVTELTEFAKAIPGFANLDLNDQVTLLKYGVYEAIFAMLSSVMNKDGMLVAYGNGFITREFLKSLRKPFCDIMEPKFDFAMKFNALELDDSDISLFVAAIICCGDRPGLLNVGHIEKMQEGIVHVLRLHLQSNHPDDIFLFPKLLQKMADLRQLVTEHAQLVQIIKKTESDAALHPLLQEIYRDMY
Procedure, shortened: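 Cells plated at 2,000/well and held overnight at 37 C, 5% CO2, then compound added by pin tool for 6 hr; after PathHunter detection reagent and 60 min at room temperature, chemiluminescence from enzyme complementation was read.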

[9] = qHTS assay for small molecule agonists of the antioxidant response element (ARE) signaling pathway measured by Nrf2-dependant transcriptional activity (AID 720636; active = well fitted curve in the direction sought with a large enough effect in the repeat runs; an effect the other way counts as inactive or inconclusive;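 also: HepG2 cells with an ARE-driven luciferase reporter; % of control where 0% means no effect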); conditions: ARE-luc HepG2, Nrf2 luciferase reporter, 16 h; series mostly up to 92.4 µM
Procedure, shortened: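 HepG2 ARE-luc reporter line, 1% dialyzed FBS; 6 hr attachment at 37 C, compound pinned in, 16 hr at 37 C/5% CO2; ONE-Glo, 30 min RT, luminescence read.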

[10] = qHTS assay for small molecule agonists of the antioxidant response element (ARE) signaling pathway measured by Nrf2-dependant transcriptional activity - cell viability counter screen (AID 720653; active = well fitted curve in the direction sought with a large enough effect in the repeat runs; an effect the other way counts as inactive or inconclusive; also: % is scaled to controls: 0 for no effect and ±100 for the full control effect); conditions: ARE-bla HepG2 viability, CellTiter-Glo ATP luminescence, 16 h; stronger effect = lower value
Procedure, shortened: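 ARE-bla HepG2 cells (2,000/well) rested 5 hrs at 37C/5% CO2, then exposed to compounds in DMSO for 16 hrs. Viability was read in the same wells as intracellular ATP by luminescence, 30 min at room temperature after reagent addition.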

[11] = qHTS assay for cell viability of HEK293 cells (AID 743288); conditions: ATP luminescence (CellTiter-Glo), 18 h, stronger effect = lower value; also: % is scaled to controls: 0 for no effect and ±100 for the full control effect; nearly all actives have a fitted effect of over 50% in size
Procedure, shortened: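 The Tox21 protocol used parental HEK293 cells treated for 18 h at 37 C with compounds delivered by pintool; ATP-coupled luminescence after 30 min at room temperature gave viability.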

[12] = qHTS assay for cell viability of the p53RE-bla HCT-116 cell line (AID 743292); conditions: p53RE-bla HCT-116 viability, ATP luminescence, 16 h; series mostly up to 95 µM; also: % is scaled to controls: 0 for no effect and ±100 for the full control effect; nearly all actives have a fitted effect of over 55% in size
Procedure, shortened: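 Luminescent ATP quantitation (CellTiter-Glo) served as the viability read-out; reagent was added after 16 h compound exposure at 37 C and read after 30 min at room temperature. Cells: p53RE-bla HCT-116, 4,000 per well.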

COc1c(Cl)ccc(Cl)c1C(=O)O
max response [1]: -9.41%
outcome [2]: inactive
max response [3]: -0.329%
max response [4]: 3.8% (inactive)
activity change % (negative = inhibition) [5]: 5.53% (inactive)
Potency [6]: inactive
activation [7]: 1.18% (inactive)
max response [8]: 0.109% (inactive)
outcome [9]: inactive
max response [10]: -4.23% (inactive)
max response [11]: -3.63% (inactive)
outcome [12]: inactive
